Measurements as given in PubChem BioAssay (NCATS).
Inconclusive results are not listed. Active and inactive are the calls of the source. Calls come from the whole dose curve; as a rule, active = well fitted inhibition curve with a large enough effect; inconclusive = small, poorly fitted or top-dose-only effect; inactive = flat fitted curve, though single readings scatter.

Key:
[1] = Drug repurposing screens with cells derived from glioblastoma tumor samples (AID 1345199); details: GBM patient neurospheres viability, ATP luminescence, 48 h; note: nearly all actives have a fitted effect of over 40% in size
Method in brief: (§1)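 Four patient lines of CD133+ GBM neurospheres were screened at several concentrations; hits were retested in those lines plus three slower-growing GBM lines, using 48-hour treatment and ATP-based viability.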

astro = control astrocytes; test: as above; details: viability, ATP luminescence, 48 h; series mostly up to 45.9 µM
Method in brief: as §1

[2] = at 45.9 µM (top of the series), tumour line B
[3] = at 45.9 µM (top of the series), tumour line D
[4] = at 46.1 µM (top of the series), tumour line C
% is set by controls: 0 for no effect and ±100 for the full control effect.

Cc1cc(C)c(NC(=O)C[C@H](CC(=O)O)c2cccc3ccccc23)c(C(=O)N2CCC3(CCCC3)CC2)c1
inactive: activity, negative = cell killing [1, 2] -14% | activity, negative = cell killing [1, 3] 2.34% | activity, negative = cell killing [1, 4] -29.7% | Potency (astro)

NC(Cc1ccccc1)C(=O)O (stereo unspecified)
inactive: activity, negative = cell killing [1, 2] -8.84% | activity, negative = cell killing [1, 3] 10.2% | activity, negative = cell killing [1, 4] -12.6% | Potency (astro)

C[C@@H]1C[C@H]2[C@@H]3C[C@H](F)C4=CC(=O)C=C[C@]4(C)[C@@]3(Cl)[C@@H](O)C[C@]2(C)[C@H]1C(=O)COC(=O)C(C)(C)C
inactive: activity, negative = cell killing [1, 2] -18.4% | activity, negative = cell killing [1, 3] -9.89% | activity, negative = cell killing [1, 4] -26.7% | Potency (astro)

CCOc1ccc(S(=O)(=O)O)c2cccnc12
inactive: activity, negative = cell killing [1, 2] -12% | activity, negative = cell killing [1, 3] -2.86% | activity, negative = cell killing [1, 4] -26.7% | Potency (astro)

C[Se]CC[C@H](N)C(=O)O
inactive: activity, negative = cell killing [1, 2] -12.9% | activity, negative = cell killing [1, 3] -0.664% | activity, negative = cell killing [1, 4] -22.8% | Potency (astro)

FC(F)(F)C(F)(F)C(F)(F)C(F)(F)C(F)(F)C(F)(F)F
inactive: activity, negative = cell killing [1, 2] -7.96% | activity, negative = cell killing [1, 3] -23% | activity, negative = cell killing [1, 4] -26.4% | Potency (astro)

CC(C)(C)NCC(O)c1ccc(O)c(CO)n1 (stereo unspecified)
inactive: activity, negative = cell killing [1, 2] -4.38% | activity, negative = cell killing [1, 3] 7.95% | activity, negative = cell killing [1, 4] -15% | Potency (astro)

O=C1c2ccccc2C(=O)C1c1ccc(Cl)cc1
inactive: activity, negative = cell killing [1, 2] -10.4% | activity, negative = cell killing [1, 3] -11.7% | activity, negative = cell killing [1, 4] -10.5% | Potency (astro)

CC[C@H]1OC(=O)[C@H](C)[C@@H](O[C@H]2C[C@@](C)(OC)[C@@H](O)[C@H](C)O2)C(C)[C@@H](O[C@@H]2O[C@H](C)C[C@H](N(C)C)[C@@H]2O)[C@](C)(OC)C[C@@H](C)C(=O)[C@H](C)[C@@H](O)[C@]1(C)O (stereo partly specified)
inactive: activity, negative = cell killing [1, 2] -10.3% | activity, negative = cell killing [1, 3] -27.7% | activity, negative = cell killing [1, 4] 2.27% | Potency (astro)
